# Compounds with a hit are over-represented: about 2.4% of the library has one in this group of screens.
# PINK1 modulator = A Quantitative High throughput Screen to Identify Chemical Modulators of PINK1 Expression; AID 624263, 2012; 410,000 compounds, 0.2% hits; Potency, µM (series often up to 76.6 µM), without a hit: at the highest dose activation (PINK1 increase), usual class: activators; PINK1 immunofluorescence, high-content cytometry, 24 h; active = well fitted activation curve with a large enough effect; inconclusive = small, poorly fitted or top-dose-only effect; cell line not stated here; note: % of control where 0% means no effect; nearly all actives have a fitted effect of over 65% in size
#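 Stable cell line treated 24 h with compounds at 5 concentrations (CCCP controls), then fixed and immunostained for PINK1 plus nuclear and cell stains; PINK1 immunofluorescence quantified by laser-scanning microplate cytometry.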
# A549 tox = Nrf2 qHTS screen for inhibitors: counterscreen for cytotoxicity. A549 ARE-Fluc cells, CellTiter-Fluor viability, 18-24 h. Potency, µM (titrated, usually from 46 µM), inactives show at the top dose activity change, negative = cytotoxicity, usual class: inhibitors. 390,000 compounds, 0.16% hits; note: % is set by controls: 0 for no effect and ±100 for the full control effect
#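 A549 ARE-Fluc cells in 5% FBS OPTI-MEM, 5000 cells/well, rested 2 h then exposed to compounds in concentration-response for 18-24 h at 37 °C. Viability by CellTiter-Fluor fluorescence (Ex 405/Em 525) after 30 min; luciferase luminescence (BugLite, 15 min, RT) read afterwards.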
# Epigenetic reg = Quantitative High-Throughput Screen for Regulators of Epigenetic Control. Potency, µM (titrated, usually from 53.9 µM), inactives show at the highest dose GFP activation, most hits filed as activators. AID 1865, 2009. 280,000 compounds, 0.2% hits. murine LDR cells, GFP reporter derepression, 30 h; note: % of control where 0% means no effect; nearly all actives have a fitted effect of over 60% in size
#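 GFP-positive cell count by laser-scanning cytometry (objects 20–120 um) after 30 h, 37 C compound exposure of murine LDR cells; reporter is CMV-GFP integrated at a silenced locus, inducible by HDAC or DNMT inhibitors.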
# Nrf2 ARE act = qHTS of Nrf2 Activators | AREc32 ARE-luciferase reporter (MCF7-derived line), luminescence, 24 h | Potency, µM (titrated, usually from 46.1 µM), for inactives: at the top dose activation, usual class: activators | 410,000 compounds, 0.31% hits | AID 624171, 2012; note: % of control where 0% means no effect; nearly all actives have a fitted effect of over 65% in size
#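 Luminescent ARE reporter assay in AREc32_Fluc cells: overnight plating at 37 deg C, 24 hr compound incubation, Steady-Glo added, 30 min RT before reading.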
# Nrf2 block = Nrf2 qHTS screen for inhibitors | 360,000 compounds, 2.1% hits | A549 ARE-Fluc reporter, luciferase luminescence, 18-24 h | AID 504444, 2011 | Potency, µM (titrated, usually from 46 µM), for inactives: at the top dose activity change, negative = inhibition, most hits filed as inhibitors; note: % is set by controls: 0 for no effect and ±100 for the full control effect; nearly all actives have a fitted effect of over 60% in size
#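 Two sequential reads on A549 ARE_Fluc cells exposed to compound for 18-24 h: a CellTiter-Fluor fluorescence read for viability, then a luciferase luminescence read for Nrf2/ARE activity.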
# An asterisk follows results filed as active; ? = inconclusive; / = no result shown; [ ] = remark or other dose. Unless noted, calls come from the whole dose curve; as a rule, active = well fitted curve in the direction sought with a large enough effect; inconclusive = small, poorly fitted or top-dose-only effect, or another doubt; inactive = no such curve, though single readings can be large; an effect the other way counts as inactive or inconclusive. Potency is the fitted concentration of half-maximal effect.
SMILES,PINK1 modulator,A549 tox,Epigenetic reg,Nrf2 ARE act,Nrf2 block
CN1C2CCC1/C(=C/c1cccn1C)C(=O)/C2=C\c1cccn1C,0.3%,?,-3.0%,2.5%,-12.3%
Cc1cc(C(=O)NCc2nnc3n2CCN(Cc2ccc(F)cc2F)CC3)c(C)o1,-0.2%,/,/,/,/
O=c1cc(CSc2nnc(-c3cccs3)n2Cc2ccccc2)nc2sc3ccccc3n12,-1.2%,-29.0%,-0.7%,-0.5%,25.9µM*
O=C1CCc2cc(S(=O)(=O)Nc3cccc(B(O)O)c3)ccc2N1,/,-5.8%,/,/,?
S=C(NCCCN1CCOCC1)N1CCN(c2nc(-c3ccccc3)cs2)CC1,7.1%,0.6%,-3.3%,3.7%,-11.3%
COc1cccc(OC)c1C(=O)Nc1cccc(S(=O)(=O)Nc2ccccc2Cl)c1,0.5%,4.7%,/,8.5%,?
CCN(CC)S(=O)(=O)c1cc(NC(=O)Cc2n[nH]c(=O)c3ccccc23)ccc1C,0.2%,-11.9%,1.6%,-0.2%,25.9µM*
CCCC(=O)Nc1ccc(C(=O)Nc2cc(C(F)(F)F)ccc2Cl)cc1,14.4%,-14.5%,5.6%,0.3%,10.3µM*
Oc1ccc2ccccc2c1N=Nc1ccccc1F,0.3%,-6.7%,-0.1%,3.55µM*,28.2%
FC(F)(F)c1ccc(N2CCN(c3ncnc4c3nnn4Cc3ccccc3)CC2)nc1,11.2µM*,-12.3%[1.84 µM],-1.0%,-0.4%,?
COc1cccc(-c2nc(CS(=O)(=O)CC(=O)NC3CCCC3)c(C)o2)c1,0.8%,-11.6%,/,-2.1%,20.6µM*
CCC(=O)N1CCc2cc(S(=O)(=O)CCC(=O)N3CCN(c4cccc(C)c4)C(C)C3)ccc21 (configuration not stated),2.2%,6.4%,-0.9%,3.0%,20.6µM*
O=C(Nc1nc2ccsc2c(=O)s1)c1ccco1,0.5%,-0.6%,0.0%,1.26µM*,?
O=C(c1ccccc1O)N(Cc1ccccc1)Cc1cccs1,/,1.8%,/,/,17.9%
CC1CN(S(=O)(=O)c2cc(C(=O)N(CCc3ccccc3)Cc3ccccc3)ccc2Cl)CC(C)O1 (configuration not stated),2.2%,-12.1%,/,-0.1%,7.31µM*
CN(C)c1ccc(/C=C2/C[N+](C)(C)C/C(=C/c3ccc(N(C)C)cc3)C2=O)cc1,1.7%,14.6µM*,/,25.2%,?
COCCn1c(=O)[nH]c2cc(C(=O)N3CCN(Cc4ccc5c(c4)OCO5)CC3)ccc2c1=O,2.1%,-2.3%,/,-0.6%,11.6µM*
COc1ccc(CN2CCOc3ccc(C(O)c4cccnc4)cc3C2)cc1O (configuration not stated),0.7%,/,/,/,/
O=C1CCc2cc(S(=O)(=O)Nc3cc(F)cc(Cl)c3)c(F)cc2N1,/,?,/,/,0.0%
CNc1snc(C)c1C(=O)OC(C)C(=O)c1ccc(F)cc1 (configuration not stated),1.2%,-5.3%,/,0.2%,20.6µM*
COc1cccc(N2CCN(CC(=O)c3c(C)[nH]c4ccccc34)CC2)c1,1.6%[38.3 µM],?,1.0%,3.7%,11.6µM*
Cc1ccc(SC(C)C(=O)Nc2cccnc2)cc1 (configuration not stated),0.2%,-2.7%,0.0%,0.0%,11.9%
CC1Sc2n(c3ccccc3[n+]2C)N=C1c1ccccc1 (configuration not stated),-0.5%,-18.3%,0.0%,?,11.6µM*
CCOC(=O)c1c(S(=O)(=O)N2CCC(C(=O)Nc3cccc(C#N)c3)CC2)c(C)n(C)c1C,1.4%,3.5%,-1.3%,-1.0%,/
COC(=O)c1c(C)oc2ccc(N(C(=O)c3ccncc3)S(=O)(=O)c3ccc(C)cc3C)cc12,12.7%,?,1.0%,3.2%,6.51µM*
SMILES,PINK1 modulator,A549 tox,Epigenetic reg,Nrf2 ARE act,Nrf2 block
N#Cc1ccc(-c2cccnc2)nc1SCc1ccc(Cl)c(Cl)c1,2.7%,-15.4%,-0.6%,8.2%,23.1µM*
C[C@@H]1C[C@H]2[C@@H]3C[C@H](F)C4=CC(=O)C=C[C@]4(C)[C@@]3(F)[C@@H](O)C[C@]2(C)[C@@]1(O)C(=O)COC(=O)C(C)(C)C,11.0%,1.1%,4.2%,-0.5%,0.0517µM*
COc1cccc(OC)c1CN1CCC2(CCC(CNC(=O)c3ccccc3)O2)CC1 (configuration not stated),0.1%,/,/,/,/
Cc1cc(C)cc(NS(=O)(=O)c2ccc3[nH]cc(C(=O)NC4CCCCC4)c(=O)c3c2)c1,16.1%,-15.8%,1.4%,-3.5%,23.1µM*
O=C1c2ccccc2C(=O)N1c1cccc2ccncc12,/,5.1%,/,/,6.2%
c1ccc(CSc2nccc(-c3ccco3)n2)cc1,10.6%,7.0%,/,10µM*,8.0%
CC(=O)OC[C@H]1O[C@@H](CCO/N=C2/[C@H]3O[C@@H]3[C@@H](O)[C@H]3[C@H]2CCn2c(=O)n(-c4ccccc4)c(=O)n23)C=C[C@@H]1OC(C)=O,/,/,1.1%[10.1 µM],/,/
O=C(Nc1ccc(S(=O)(=O)Nc2ccccc2)cc1)C1COc2ccccc2O1 (configuration not stated),15.0%[38.3 µM],-27.5%,2.5%,3.5%,18.4µM*
CCC1CN(CC(=O)NCc2ccc3c(c2)OCO3)Cc2ccc(Cl)cc2O1 (configuration not stated),1.2%,/,/,/,/
CCOC(=O)CS(=O)(=O)c1nc(-c2ccc(F)cc2)cc(C(F)(F)F)n1,-0.8%,?,?,?,16.4µM*
COc1cccc2c1C(=O)/C(=C/c1ccc(N(C)C)cc1)C2,3.8%,/,/,/,/
CCCCCCCCCCCCCCCC[N+](C)(C)CCN(Cc1ccc(OC)cc1)c1ncccn1,0.0%,?,1.1%[16.9 µM],-3.0%,20.6µM*
O=C(CCS(=O)(=O)Cc1ccccc1)Nc1ncc([N+](=O)[O-])s1,4.5%,-9.9%,/,12.6µM*,?
CN(C)c1ccc(N=Cc2ccncc2)cc1,0.1%,/,/,/,/
COc1ccc(NC(=O)c2cc3c(s2)CCC(C)C3)cc1S(=O)(=O)N1CCOCC1 (configuration not stated),-0.6%,-16.8%,0.0%,0.4%[9.22 µM],18.4µM*
COc1ccccc1C#CC1=CC(=O)CC(C)(C)C1,4.1%,/,/,14.1µM*,/
N#C/C(=C/c1ccc(N2CCOCC2)o1)c1nc2ccccc2[nH]1,25.1µM*,?,15.8µM*,0.0%,/
Cc1ccc(Nc2c(-c3ccc(C)o3)nc3cccc(C)n23)cc1,-0.1%,0.7%,-1.8%,0.7%,-2.7%
CCCCCC(=O)Nc1nc(C)c(-c2csc(Nc3cc(Cl)ccc3C)n2)s1,1.2%,0.0%,0.0%,-0.2%,15.1%
Cc1ccccc1NC(=O)N1CCC(CN2CCCC2)CC1,0.8%,1.4%,-0.4%,0.3%,?
Cc1cccc(Nc2nc(N)c([N+](=O)[O-])c(N3CC(C)CC(C)C3)n2)c1 (configuration not stated),-4.1%,20.6µM*,9.0%,-1.8%,16.4µM*

# Assay outcomes (PubChem BioAssay)
